Source: PubChem (National Center for Advancing Translational Sciences (NCATS))
EPAC2 antag: antagonists of human EPAC2. Q8WZA2. EPAC2 GEF exchange of Rap1B-BODIPY-GDP, fluorescence. Potency, µM (titrated, usually from 114 µM), hits mostly inhibitors. 360,000 compounds, 0.18% hits; note: nearly all actives have a fitted effect of over 45% in size
VDR inhibitor: blocks the human vitamin D receptor; Potency, µM, usual class: inhibitors; AID 504847; P11473; 400,000 compounds, 0.93% hits; VDR-SRC2-3 peptide fluorescence polarization, 2 h
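VDR–SRC2-3 interaction, FP format. Cmpds 23 nl via pintool, brief spin, 2 h ambient incubation.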
USP1 inh: blocks the human USP1/UAF1 deubiquitinase complex. Potency, µM (highest dose often 57.1 µM), actives largely listed as inhibitors. 390,000 compounds, 0.23% hits. AID 743255. recombinant USP1/UAF1, Ub-Rhodamine cleavage fluorescence; note: nearly all actives have a fitted effect of over 60% in size
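High-throughput fluorogenic screen: 1nM USP1/UAF1 complex, Ub-Rho substrate 150nM final, 50mM HEPES pH 7.8 with 0.5mM EDTA, 0.1 mg/ml BSA, 1mM TCEP and 0.01% Tween-20.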
EPAC2 ag: agonists of human EPAC2 (RAPGEF4) | Potency, µM (doses to about 154 µM), usual class: activators | 360,000 compounds, 0.079% hits | AID 720711 | Q8WZA2 | EPAC2 activation, biochemical qHTS; response scale: 100% = 6.5 mM cAMP response; note: nearly all actives have a fitted effect of over 50% in size
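EPAC2 (100 nM) mixed with Rap1B loaded with BODIPY-GDP (250 nM) plus 50 uM unlabeled GDP; compounds pinned in, 5 min RT, then read every 5 min for 30 min (ex 480, em 540 nm). Normalized to cAMP control.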
EPAC1 antagonist: antagonists of human EPAC1; O95398; EPAC1 GEF assay, Rap1b-BODIPY-GDP exchange fluorescence; Potency, µM (doses to about 115 µM), actives largely listed as inhibitors; 360,000 compounds, 0.14% hits; AID 720709; note: nearly all actives have a fitted effect of over 50% in size
Target sequence (O95398 whole entry, looked up): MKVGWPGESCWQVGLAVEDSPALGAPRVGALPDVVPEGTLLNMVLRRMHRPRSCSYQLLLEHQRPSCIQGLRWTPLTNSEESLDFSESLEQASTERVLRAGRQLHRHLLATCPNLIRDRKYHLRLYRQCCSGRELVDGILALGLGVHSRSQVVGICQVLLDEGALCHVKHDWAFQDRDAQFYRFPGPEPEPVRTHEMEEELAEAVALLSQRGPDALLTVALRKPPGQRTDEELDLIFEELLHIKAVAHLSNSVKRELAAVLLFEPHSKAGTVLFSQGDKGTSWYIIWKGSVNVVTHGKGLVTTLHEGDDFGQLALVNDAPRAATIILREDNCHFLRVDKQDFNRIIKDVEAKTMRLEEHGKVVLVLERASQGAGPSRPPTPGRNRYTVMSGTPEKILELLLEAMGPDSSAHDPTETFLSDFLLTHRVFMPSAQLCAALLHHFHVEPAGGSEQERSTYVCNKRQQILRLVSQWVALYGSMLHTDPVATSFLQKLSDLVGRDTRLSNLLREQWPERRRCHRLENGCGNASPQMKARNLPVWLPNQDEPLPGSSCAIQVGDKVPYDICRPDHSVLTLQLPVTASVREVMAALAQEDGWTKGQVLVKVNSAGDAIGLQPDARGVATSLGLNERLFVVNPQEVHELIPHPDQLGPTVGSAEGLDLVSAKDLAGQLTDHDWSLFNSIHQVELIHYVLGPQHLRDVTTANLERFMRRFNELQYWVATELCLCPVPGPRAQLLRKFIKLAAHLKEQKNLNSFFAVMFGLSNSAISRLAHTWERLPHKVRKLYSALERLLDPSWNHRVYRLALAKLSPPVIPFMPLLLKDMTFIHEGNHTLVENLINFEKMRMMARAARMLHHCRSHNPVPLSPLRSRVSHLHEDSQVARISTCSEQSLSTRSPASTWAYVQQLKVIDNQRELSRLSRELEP
EPAC1 ag: EPAC1 (human) agonism. EPAC1 agonist qHTS, biochemical assay; response scale: 100% = response to 6.5 mM cAMP. Potency, µM (series often up to 154 µM), actives largely listed as activators. 360,000 compounds, 0.073% hits; note: nearly all actives have a fitted effect of over 60% in size
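Compounds were pinned as a concentration titration into mixtures of EPAC1 (100 nM), BODIPY-GDP-loaded Rap1B (250 nM) and GDP (50 uM). After 5 min at room temperature, fluorescence was followed for 30 min; activity was scaled to 6.5 mM cAMP.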
Hits are given with their value; . = inactive; ? = inconclusive; / = no result given; ! = not active in a repeat. Most compounds without a hit are left out; they make up all but 1.2% or so of the library. Calls come from the whole dose curve; as a rule, active = well fitted curve in the direction sought with a large enough effect; inconclusive = small, poorly fitted or top-dose-only effect, or another doubt; inactive = no such curve, though single readings can be large; an effect the other way counts as inactive or inconclusive.

SMILES | EPAC2 antag | VDR inhibitor | USP1 inh | EPAC2 ag | EPAC1 antagonist | EPAC1 ag
COc1cccc(N=C2NC(=O)/C(=C/c3cc([N+](=O)[O-])ccc3O)S2)c1 | ? | . | . | . | . | .
CC(C)c1ccc(S(=O)(=O)/N=C2/C=C(Sc3ncn[nH]3)C(=O)c3ccccc32)cc1 | 89.1µM | 10µM | 1.78µM | . | 56.2µM | .
COc1ccc(C2C=C3CN(C(=O)OC(C)(C)C)S(=O)(=O)C3CC2OC(=O)c2cccc(C)c2)cc1 (stereo unspecified) | / | . | / | / | / | /
O=C(/C=C/c1c(F)cccc1Cl)c1ccc(O)cc1 | . | 79µM | . | . | . | .
COc1ccc2c(c1)OC/C(=C/c1ccc(OC)c(OC)c1)C2=O | / | 22µM | / | / | / | /
O=C1NC(=Nc2ccccc2Cl)S/C1=C\c1cc([N+](=O)[O-])ccc1O | 17.8µM | ? | ? | . | 79.4µM | .
O=C1CC(c2ccccc2)CC(=O)C1CS(=O)(=O)c1ccccc1 (stereo unspecified) | . | 32µM | . | . | . | .
O=C(NCc1cc(C(F)(F)F)ccc1Cl)c1cccc2c1C(=O)c1ccc(N3CCC(N4CCCCC4)CC3)cc1S2(=O)=O | ? | / | . | 89.1µM | ? | .
CCCc1sc(N2CCCC(C(N)=O)C2)nc1-c1ccccc1 (stereo unspecified) | . | 79µM | . | . | . | .
Cc1cccc(N2C(S)=C(C#N)C(=O)NC23CCCCC3)c1 | . | 45µM | . | . | . | .
COc1ccc(/C=C/C(=O)c2ccncc2)c2ccccc12 | . | 25µM | ? | . | . | ?
Cc1cccn2c(=O)c(/C=C(\C#N)C(=O)NC3CCS(=O)(=O)C3)c(N3CCC(C)CC3)nc12 (stereo unspecified) | . | . | . | . | . | .
O=C(/C=C/c1ccccc1)c1ccc(O)cc1O | / | 25.1µM | / | / | / | /
Cc1ccc(CNC(=O)c2cn(C)c(=O)c3c2c2ccccc2n3C)o1 | . | . | . | . | . | .
COc1ccc(C(=O)/C=C/c2cccc(OCc3ccccc3)c2)cc1CSCC(=O)O | ? | 13µM | . | . | ? | .
CCCNC(=O)[C@H]1O[C@@H]1C(=O)N[C@H](C(=O)N1CCC[C@H]1C(=O)OC)[C@@H](C)CC | / | . | / | / | / | /
COc1ccccc1-c1nnc(SCC(=O)c2ccc(F)cc2)n1-c1ccccc1 | / | . | . | / | / | /
CCOc1ccc(C(c2c(O)nc(SC)n(C)c2=O)c2c(O)nc(SC)n(C)c2=O)cc1 | . | 40µM | . | . | . | .
COc1cc(C=O)ccc1OS(=O)(=O)c1ccc(NC(C)=O)cc1 | . | . | . | . | . | .
CC(C)C[C@H](NC(=O)[C@H](CO)NC(=O)[C@@H]1CCCN1C(=O)[C@H](Cc1ccc(O)cc1)NC(=O)[C@H](CC(C)C)NC(=O)[C@H](CC(C)C)NC(=O)[C@@H]1CCCN1C(=O)[C@@H](NC(=O)[C@H](CO)NC(=O)[C@H](CO)NC(=O)[C@H](CO)NC(=O)[C@H](CO)NC(=O)[C@@H]1CCCN1C(=O)[C@@H](NC(=O)[C@@H](N)CO)C(C)C)[C@@H](C)O)C(=O)N[C@@H](C)C(=O)N[C@@H](CC(C)C)C(=O)N1CCC[C@H]1C(=O)N[C@@H](C)C(=O)N1CCC[C@H]1C(=O)O | / | . | / | / | / | /
Cc1nc(C)c(-c2csc(Nc3ccc(C(=O)O)c(O)c3)n2)s1 | 10µM | . | . | . | ? | .
CCC(COC)Oc1cc(NCc2ccccc2)c2ncn(C(C)C)c2c1 (stereo unspecified) | . | 22µM | 13µM | . | ? | .
CN(C)C(=O)CCSC(SCCC(=O)O)c1cccc(/C=C/c2ccc3ccc(Cl)cc3n2)c1 (stereo unspecified) | / | 35µM | / | / | / | /
C=CC(C1=CC(=O)C(OC)=CC1=O)c1ccc(O)cc1 (stereo unspecified) | / | . | / | / | / | /
Clc1ccccc1-c1nc(NC2CCNCC2)c2ccccc2n1 | / | 40µM | / | / | / | /
SMILES | EPAC2 antag | VDR inhibitor | USP1 inh | EPAC2 ag | EPAC1 antagonist | EPAC1 ag
CCC(COC(=O)c1ccccc1)Oc1cc(NCc2ccccc2)c2ncn(C(C)C)c2c1 (stereo unspecified) | . | 79µM | ? | . | . | .
O=C(c1ccc(F)cc1)C(CN1CCOCC1)c1ccccc1 (stereo unspecified) | . | 50µM | . | . | ? | .
O=C1OC(c2ccccc2)/C(=C(/O)c2ccccc2)C1=O (stereo unspecified) | ? | . | . | ? | . | .
Cc1ccccc1-c1nc(NC2CCNCC2)c2ccccc2n1 | / | . | / | / | / | /
COC(=O)c1ccc2c(c1)SC1=C(CCCC1=O)N2 | . | . | . | . | . | .
CN[C@@H]1[C@H](O[C@@H]2O[C@H](CO)[C@@H](N)[C@H](O)[C@@H]2O)O[C@H]2C[C@@H](N)[C@@H](O[C@H]3[C@@H](O)[C@H](O)[C@H](N)C[C@@H]3N)O[C@H]2[C@H]1O | / | . | / | / | / | /
CC1=C(/C=C/C(C)=C/C=C/C(C)=C/CO)C(C)(C)CCC1 | . | ? | . | . | . | .
CN1C(=O)/C(=C\c2ccc(N(C)C)cc2)OC1=S | . | ? | ? | . | . | 89.1µM
O=c1oc2c3c4c(cc2c(C(F)(F)F)c1CCN1CCOCC1)CCCN4CCC3 | . | . | 6.3µM | 112µM | . | ?
Cc1ccc(CSC2=NCCN2S(=O)(=O)c2ccc(F)cc2)cc1 | 50µM | . | . | . | ? | .
